Measurements reported in PubChem BioAssay (EPA / NIEHS).
Active and inactive are the calls of the source. Rule for the calls: active = hit-call score of the fitted dose curve at least 0.9, where 1 is the maximum; inactive = score below 0.9.

Read-out: Tumor necrosis factor receptor superfamily member 6 (Homo sapiens) (UniProt P25445)
Assay: LTEA_HepaRG_FAS: Life Technologies and Expression Analysis (LTEA) Assay for Fas cell surface death receptor (FAS) using HepaRG (AID 2283447)
Settings: mRNA level, 48 h; actives raise or lower the signal
Method in brief: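 Differentiated human HepaRG cells, pre-cultured 48 h, were exposed in duplicate for 48 h to 8-point half-log concentrations (top 100 uM, 0.5% DMSO) in serum-free induction medium; FAS mRNA measured by qRT-PCR, normalized to ACTB/GAPDH/POLR2A, bidirectional fit versus DMSO.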

| SMILES | outcome | AC50 |
| --- | --- | --- |
| OCCCl | inactive | – |
| CCNS(=O)(=O)C(F)(F)C(F)(F)C(F)(F)C(F)(F)C(F)(F)C(F)(F)C(F)(F)C(F)(F)F | inactive | – |
| COC(=O)Nc1nc2ccccc2[nH]1 | inactive | – |
| O=Cc1ccco1 | inactive | – |
| CCCCC(CC)COC(=O)c1ccc(C(=O)OCC(CC)CCCC)c(C(=O)OCC(CC)CCCC)c1 (stereo unspecified) | inactive | – |
| CCCCCCCCn1sccc1=O | inactive | – |
| CC(C)(C)OOC(=O)c1ccccc1 | inactive | – |
| c1ccc2c(c1)oc1ccccc12 | inactive | – |
| COc1cc(C=O)cc2c1[C@H](COC(N)=O)[C@]1(OC(C)=O)ON2C[C@H]2[C@@H]1N2C(C)=O | – | 88.1 µM (active) |
| CCN(CC)CCO | inactive | – |
| ClC1=C(Cl)C2(Cl)C3C(Cl)C=CC3C1(Cl)C2(Cl)Cl (stereo unspecified) | inactive | – |
| CN(C)[C@@H]1C(=O)C(C(N)=O)=C(O)[C@@]2(O)C(=O)C3=C(O)c4c(O)cccc4[C@@](C)(O)[C@H]3C[C@@H]12 | inactive | – |
| ClCCOCCCl | inactive | – |
| Clc1ccc(C(c2ccc(Cl)cc2)C(Cl)Cl)cc1 | inactive | – |
| N#CC(Br)Br | inactive | – |
| CC(O)CCO (stereo unspecified) | inactive | – |
| C1=Cc2cccc3cccc1c23 | inactive | – |
| CCCSC(=O)N(CCC)CCC | inactive | – |
| OCCOCCO | inactive | – |
| Clc1ccc(Cl)c(Cl)c1 | inactive | – |
| CC(C)(OOC(C)(C)c1ccccc1)c1ccccc1 | inactive | – |
| Clc1ccccc1Cl | inactive | – |
| C[N+](C)(C)CC1CO1 (stereo unspecified) | inactive | – |
| COC(=O)c1ccccc1N | inactive | – |
| CN(C)C(=O)Nc1ccc(Cl)cc1 | inactive | – |
| CCCCOC(=O)c1ccccc1C(=O)OCc1ccccc1 | inactive | – |
